Assay results published in PubChem BioAssay AID588726 (The Scripps Research Institute Molecular Screening Center, 2011).
Out of some 360,000 compounds screened, about 8,200 (2.3%) were called active. Cut-off read from the data, not from the text of the source: active = inhibition above about 27%; inactive = the rest. The sample as a whole holds a higher share of actives than the screen did.

Target: Fructose-bisphosphate aldolase (Mycobacterium tuberculosis (strain ATCC 25618 / H37Rv)) (UniProt P9WQA3)
Sequence (P9WQA3 whole entry, looked up): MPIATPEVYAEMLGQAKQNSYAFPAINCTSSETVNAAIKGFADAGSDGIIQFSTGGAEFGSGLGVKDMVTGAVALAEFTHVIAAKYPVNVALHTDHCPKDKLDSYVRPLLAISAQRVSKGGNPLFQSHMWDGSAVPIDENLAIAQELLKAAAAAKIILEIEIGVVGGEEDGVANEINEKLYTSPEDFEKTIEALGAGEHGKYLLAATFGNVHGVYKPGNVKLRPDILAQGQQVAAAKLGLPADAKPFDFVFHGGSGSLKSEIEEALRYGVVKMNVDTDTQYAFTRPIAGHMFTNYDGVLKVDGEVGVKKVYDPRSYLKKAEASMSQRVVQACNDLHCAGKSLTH
Assay: Mtb FBA enzyme inhibitors, primary screen, biochemical, fluorescence, strain H37Rv (AID 588726);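 note: 0% = vehicle and 100% = reference inhibitor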
Conditions: purified M. tuberculosis FBA, fluorescence read-out, at 1 µM, hits give high values

Row | Structure (SMILES) | inhibition
1 | O=C(OCCO)c1cc(Cl)c(C(=O)OCCO)cc1Cl | -2.53% (inactive)
2 | O=C1NCC(Nc2ccccc2)C(=O)N1 (stereo unspecified) | -2.44% (inactive)
3 | CCOC(=O)C1CN(S(=O)(=O)c2ccc(OC)cc2)c2cc(Cl)ccc2O1 (stereo unspecified) | 2.59% (inactive)
4 | COC(=O)[C@H]1C[C@H](OC(=O)NCc2ccccc2)[C@@]2(O)CN(S(=O)(=O)c3ccc(C)cc3)CC2[C@H]1C(=O)OC (stereo partly specified) | 0.56% (inactive)
5 | COc1ccc(S(=O)(=O)N2CCOC2CNC(=O)C(=O)NCc2ccc(F)cc2)cc1 (stereo unspecified) | -0.16% (inactive)
6 | COc1cc(CCN=Cc2ccccc2O)c([N+](=O)[O-])cc1OC | 1.91% (inactive)
7 | CN1C(=O)c2ccc(C(=O)Nc3ccc(Br)cn3)cc2C1=O | -2.34% (inactive)
8 | CC(C)n1c(NCc2c[nH]c3ccccc23)nc2ccccc21 | 1.92% (inactive)
9 | O=[N+]([O-])c1ccc2nc(-c3ccccn3)[nH]c2c1 | -3.65% (inactive)
10 | CCC(=O)Nc1ccc(-c2ccc(N3CCCCC3)nn2)cc1 | 4.9% (inactive)
11 | CCOc1ccc2nc(C(=O)N3CCCC(C)C3)sc2c1 (stereo unspecified) | 0.22% (inactive)
12 | Cc1cc(C)nc(SCc2cn3c(C)cc(C)nc3n2)n1 | 78.2% (active)
13 | Cn1c(-c2ccco2)nc2cc3ccccc3cc21 | 81.7% (active)
14 | Cc1ccc2c(C)c(C(=O)N3CCC(N4CCC(C(=O)NC5CC5)CC4)CC3)oc2c1 | 1.31% (inactive)
15 | Nn1c(Cc2cccc3ccccc23)nnc1SCC(=O)N1CC(=O)Nc2ccccc21 | 1.67% (inactive)
16 | CCC(C)NCC(=O)Nc1ccc([N+](=O)[O-])cc1C(=O)Nc1ccccc1F (stereo unspecified) | -4.2% (inactive)
17 | COc1ccc(S(=O)(=O)NC(=O)C2(C)CCN2C(=O)c2ccccc2CCc2ccccc2)cc1 (stereo unspecified) | 0.28% (inactive)
18 | COc1ccccc1C(=O)Nc1ccc(OCc2nnc3c4ccccc4c(C)nn23)cc1 | 1.57% (inactive)
19 | NC(=O)Cc1ccc2sc(-c3ccccc3)nc2c1 | 5.06% (inactive)
20 | O=C(O)c1n[nH]nc1-c1ccccc1 | 113% (active)
21 | O=C(CN1CCC(O)(c2cccc(C(F)(F)F)c2)CC1)NCCc1ccccc1 | -2.53% (inactive)

Row | Structure (SMILES) | inhibition
22 | COc1cc2nc(N3CCN(C(=O)[C@@H]4CCCO4)CC3)nc(N)c2cc1OC | 95.4% (active)
23 | O=C(CSc1ncn[nH]1)Nc1nc2c(F)c(F)c(F)cc2s1 | 0.81% (inactive)
24 | COc1ccc2c3c(c(=O)oc2c1OCC(=O)C(C)(C)C)CCCC3 | 63.3% (active)
25 | COC(=O)c1ccc(CN2CCC(CO)(Cc3ccc(OC)cc3)CC2)cc1 | 8.41% (inactive)
26 | O=C(O)C1CCC(CNS(=O)(=O)c2ccc(Br)cc2)CC1 (stereo unspecified) | 0.74% (inactive)
27 | O=C(NCc1cccs1)c1cc(-c2ccccn2)nc2ccc(Br)cc12 | 1.48% (inactive)
28 | COc1ccc(C)cc1NC(=O)c1cc(-c2ccccc2)nc2c1cnn2C(C)C | 1.87% (inactive)
29 | CC(=O)Nc1cccc(-c2ccnc3c2CC(C)(C(=O)NCc2ccco2)O3)c1 (stereo unspecified) | -0.36% (inactive)
30 | CCSc1nc(=S)n(CC)c(C)c1C(C)=O | -0.42% (inactive)
31 | O=c1[nH]cccc1-c1nc2ccccc2n1Cc1ccc(Cl)cc1 | 187% (active)
32 | Brc1cnc2ccccc2c1N1CCCCC1 | 51.2% (active)
33 | COc1ccc(CCNC(=O)Nc2ccc3c(c2)c(=O)n(C)n3C)cc1OC | 156% (active)
34 | O=C(COC(=O)c1ccc(S(=O)(=O)N2CCCCCC2)cc1)Nc1ccccc1C(F)(F)F | 4.5% (inactive)
35 | OC[C@@H]1CN(Cc2cccs2)C[C@H](n2cnc3c(Nc4ccccc4)ncnc32)O1 | 44.8% (active)
36 | C=CCn1cc(-c2cccc(C(F)(F)F)c2)cc(C#N)c1=O | 47.4% (active)
37 | COc1ccc(CNC(=O)COC(=O)/C=C/c2ccc(S(=O)(=O)N3CCOCC3)cc2)cc1 | -5.75% (inactive)
38 | O=C(CCCN1C(=O)CSc2ncccc21)N1CCN(c2cccc(C(F)(F)F)c2)CC1 | 3.32% (inactive)
39 | Cc1ccc(C)c(NC(=O)c2ccc(OC(=O)c3ccco3)cc2)c1 | 3.01% (inactive)
40 | CSCC[C@H](NC(=O)NC1CCCC1)C(=O)O | -1.95% (inactive)
41 | O=C(Nc1ncc2c(n1)CC(c1ccco1)CC2=O)c1ccc(Cl)cc1 (stereo unspecified) | -1.48% (inactive)
42 | COc1cc(C2NC(=O)NC(c3ccccc3)=C2C(C)=O)c(Br)cc1OCC(N)=O (stereo unspecified) | 1.26% (inactive)

Row | Structure (SMILES) | inhibition
43 | O=C(CN(C(=O)c1nsc(Cl)c1Cl)c1cccc(F)c1)NC1CCCC1 | 0.07% (inactive)
44 | Nc1ccc(C(=O)OCC(=O)NC2CCS(=O)(=O)C2)cc1[N+](=O)[O-] (stereo unspecified) | -2.41% (inactive)
45 | C[C@H](OC(=O)n1ccnc1)[C@@H]1O[C@@]2(C)CCC[C@@H]1O2 | -0.83% (inactive)
46 | Cc1ccc(S(=O)(=O)N2CCN(C(=O)Cc3sc(C)nc3-c3ccc(F)cc3)CC2)c(C)c1 | -0.33% (inactive)
47 | O=C(NCCN1CCOCC1)c1c(F)c(F)c(F)c(F)c1F | -2.22% (inactive)
48 | CC(=O)c1nn(-c2ccccc2)c(=Nc2ccccc2)cc1C | 2.4% (inactive)
49 | COCCC(=O)Nc1ccc2c(c1)CN(C(=O)CCOC)CC2 | 2.39% (inactive)
50 | Cn1c(=O)c2c(SCC(=O)NCC3CCCO3)nc(CC(C)(C)C)nc2n(C)c1=O (stereo unspecified) | -0.73% (inactive)
51 | O=C(N=C1SC2CS(=O)(=O)CC2N1c1cc(Cl)ccc1Cl)C1CC1 (stereo unspecified) | 0.93% (inactive)
52 | Cc1nc(N=C(N)N)nc2c(C)cccc12 | 8% (inactive)
53 | COc1c(O)cccc1-c1nnn(CCC(=O)OCC(=O)c2ccccc2)n1 | 0.78% (inactive)
54 | O=C1CC2(CCCC2)Oc2ccc(Cl)cc21 | 2.17% (inactive)
55 | COCC(=O)N(C)[C@H]1C[C@H]2c3cc(Oc4ccccc4C)ccc3CCN2C(=O)[C@H]1[C@H](C)O | 0.95% (inactive)
56 | Cc1ccccc1CN1CCNC(=O)C1CC(=O)NCCC1=CCCCC1 (stereo unspecified) | 2.98% (inactive)
57 | CCC1CCCCN1C(=O)CSc1nc2c(c(=O)n1C)SC(C)C2 (stereo unspecified) | -1.89% (inactive)
58 | COc1ccccc1OCC(=O)OCc1cc(-c2ccco2)on1 | 2.93% (inactive)
59 | Cc1nn(C)c(C)c1S(=O)(=O)N1CCc2ccccc21 | 6.1% (inactive)
60 | CC1CCCCN1CCCNC(=O)Cn1ncc2c([nH]c3ccccc32)c1=O (stereo unspecified) | 12% (inactive)
61 | COc1ccccc1CN1CCNC(=O)C1CC(=O)N(C)CC1CCOCC1 (stereo unspecified) | 0.79% (inactive)
